From PubChem
A3G deaminase: APOBEC3G DNA deaminase inhibitors, primary screen, biochemical, fluorescence, single-stranded DNA substrate, uHTS; DNA dC->dU-editing enzyme APOBEC-3G (Homo sapiens), Q9HC16; recombinant A3G, ssDNA deamination FAM/TAMRA fluorescence; hit rate 0.28% among 330,000; AID 493012, 2011; inhibition, % at 20 µM;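 active = inhibition of at least 40% at 20 µM, with no more than 30% in the related APOBEC3A deaminase screen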;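 also: plate controls were DMSO wells with A3G for no effect and wells lacking A3G enzyme for full effect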
esBAF inh: Bmi1 luciferase reporter increase in mESCs, primary screen, esBAF inhibitor project, mouse ES cells, Bmi1 luciferase knock-in, single point; 24 h; 100% = twice the neutral-well signal; reporter increase, % at 12.5 µM; hit rate 2% among 350,000; in the data active = activation above about 40%; inconclusive = no clear call, values can overlap the other calls;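 also: 0% = median of the plate's neutral control wells and 100% = double that signal; a rise in the Bmi1 reporter signal indicates esBAF inhibition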
MITF TRPM1 HTS: activators of MITF-driven TRPM1 promoter reporter, primary screen, cell-based, SK-MEL-5, luciferase, single point; activation, % at 12.5 µM; SK-MEL-5 TRPM1-promoter luciferase, 24 h; % of positive control, neutral wells = 0; hit rate 0.75% among 300,000;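 active = mean activation of at least 80% with every replicate also reaching 80%; inconclusive = mean reaches 80% but some replicate falls short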;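 also: 0% = neutral control wells and 100% = parthenolide positive control wells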
PHOSPHO1 block: PubChem AID 1565 | hit rate 1.1% among 290,000 | inhibition, % at 13.3 µM | Phosphoethanolamine/phosphocholine phosphatase (Homo sapiens), Q8TCT1 | recombinant PHOSPHO1, absorbance phosphatase assay; in the data active = inhibition above about 60%
Target sequence (Q8TCT1 whole entry, looked up): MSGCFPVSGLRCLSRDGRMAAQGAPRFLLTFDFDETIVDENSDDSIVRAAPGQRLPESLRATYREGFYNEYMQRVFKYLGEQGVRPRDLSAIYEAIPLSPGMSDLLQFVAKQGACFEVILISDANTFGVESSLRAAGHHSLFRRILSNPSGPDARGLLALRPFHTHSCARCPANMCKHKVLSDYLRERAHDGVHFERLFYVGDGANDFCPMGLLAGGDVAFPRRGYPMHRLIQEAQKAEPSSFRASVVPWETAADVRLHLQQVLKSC
APOBEC3A inh: APOBEC3A ssDNA deaminase inhibitors, primary screen, selectivity assay for APOBEC3G inhibitor project, biochemical, FAM/TAMRA oligo cleavage fluorescence | DNA dC->dU-editing enzyme APOBEC-3A (Homo sapiens), P31941 | recombinant A3A, FAM/TAMRA ssDNA deamination fluorescence | inhibition, % at 20 µM | hit rate 0.41% among 330,000;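 active = at least 40% inhibition at 20 µM here, with at most 30% in a related deaminase screen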;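 also: plate controls were A3A with DMSO for no effect and wells lacking A3A enzyme for full effect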
Target sequence (P31941 whole entry, looked up): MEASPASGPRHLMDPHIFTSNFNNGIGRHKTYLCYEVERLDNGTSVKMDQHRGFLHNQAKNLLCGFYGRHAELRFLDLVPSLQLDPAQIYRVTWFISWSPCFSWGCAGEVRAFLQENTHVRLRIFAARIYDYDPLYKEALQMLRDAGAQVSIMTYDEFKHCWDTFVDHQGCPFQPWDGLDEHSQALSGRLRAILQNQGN
Wnt act: Wnt/beta-catenin pathway activators, primary screen, cell-based, plate reader, single point. activation, % at 9.35 µM. hit rate 1.2% among 300,000. Wnt/beta-catenin reporter cell assay, activator; in the data active = activation above about 30%, passing the limit was not always enough; inconclusive = no clear call, values can overlap the other calls;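 also: 0% = neutral control wells and 100% = positive control wells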
Starred values were filed as active, the others as inactive; ? = inconclusive; nt = no result given. An excerpt weighted towards active compounds, which were near 3.6% of everything screened.

SMILES	A3G deaminase	esBAF inh	MITF TRPM1 HTS	PHOSPHO1 block	APOBEC3A inh	Wnt act
OCCCN=c1cc(-c2ccccc2)oc2ccc(Cl)cc12	-4	72*	6	16	-13	nt
C[C@H]1CN([C@@H](C)CO)C(=O)Cc2cc(NC(=O)CCC(F)(F)F)ccc2O[C@H]1CN(C)Cc1ccc(Cl)c(Cl)c1	nt	6	nt	nt	nt	nt
Cc1cccc(NC(=S)N/C(=N/S(=O)(=O)c2ccccc2)c2ccccc2)c1	0	78*	1	38	-1	-4
Cc1cc(C(=O)CSc2nnc(-c3ccccc3)n2C)c(C)n1C	-6	3	6	24	-5	nt
CC(=O)Nc1ccc(/C=C/c2nc3ccccc3o2)cc1	-2	-12	72	14	-3	52*
O=C1OCCN1CCNCc1cn(-c2ccc(F)cc2)nc1-c1ccccc1Cl	-11	nt	7	60*	1	2
CCc1ccc(NC(=O)CN(C)S(=O)(=O)c2ccc3[nH]c(=O)oc3c2)cc1	5	-8	1	-10	1	7
C[C@@H]1CN([C@H](C)CO)C(=O)c2cccc(NC(=O)Nc3cccc4ccccc34)c2O[C@@H]1CN(C)S(=O)(=O)c1ccc(F)cc1	nt	1	nt	nt	nt	nt
O=C(CN1C(=O)NC2(CCCC2)C1=O)NCc1ccccc1	-7	0	3	nt	-3	8
Cc1ccc(-c2nnc(-c3cc(C)on3)o2)cc1	-3	-7	49	61*	-1	49*
Clc1ccc(N2CCN(c3cnc4ccccc4n3)CC2)cc1	-6	45*	39	38	-7	nt
c1ccc(-c2cn(CC3CCCCC3)nn2)cc1	2	65*	45	4	2	32*
CCOC(=O)C1CCCN(C(=O)CCc2nnc(-c3ccc(C(C)=O)s3)o2)C1 (stereo unspecified)	-2	71*	68	32	0	41*
CC1CCc2c(sc(/N=C/c3cccnc3)c2C(N)=O)C1 (stereo unspecified)	-3	nt	nt	20	-2	1
O=C(COc1cccc(NC(=O)c2ccco2)c1)c1ccccc1	-7	50*	nt	22	-4	12
CCOC(=O)N/N=C\c1ccccc1OC/C=C/c1ccccc1	-2	46*	49	23	-5	42*
COC(=O)c1ccc(Nc2cc(C)nc3ccccc23)cc1	-9	nt	nt	-4	-4	48*
C[C@H](CO)N1C[C@H](C)[C@H](CN(C)Cc2ccncc2)Oc2ncc(C#Cc3ccc(F)cc3)cc2C1=O	nt	3	nt	nt	nt	nt
CC(C)C(=O)Nc1sc2c(c1-c1nc3ccccc3[nH]1)CCCC2	1	nt	-4	104*	2	nt
O=C(NNC(=O)c1ccc2ccccc2c1O)NC1CCCCC1	-5	0	-5	18	-4	2
S=c1[nH]nc(-c2ccncc2)n1Cc1ccco1	15	0	nt	-14	0	nt
Cc1ccc(C(=O)Nc2cc([N+](=O)[O-])ccc2C)cc1	-9	9	4	-3	-4	11
C[C@@H]1CCCCO[C@@H](CN(C)C(=O)Cc2ccccc2)[C@@H](C)CN([C@@H](C)CO)C(=O)c2cc(NC(=O)C3CCCCC3)ccc2O1	nt	-4	nt	nt	nt	nt
O=C(c1ccccn1)N1C[C@H]2[C@@H](c3ccccc31)[C@@H](CO)N2C(=O)C1CC1	nt	-2	nt	nt	nt	nt
Oc1ccc(-c2csc(Nc3ccccn3)n2)cc1O	2	1	nt	-6	3	8
SMILES	A3G deaminase	esBAF inh	MITF TRPM1 HTS	PHOSPHO1 block	APOBEC3A inh	Wnt act
Nc1nc(Cl)nc2ccc(Br)cc12	-2	nt	-4	-32	0	nt
CCS(=O)(=O)NCC[C@@H]1CC[C@@H](NS(=O)(=O)c2ccccc2C)[C@H](CO)O1	nt	2	nt	nt	nt	nt
O=C(Nc1ccc(F)cc1)Nc1ccc2c(c1)[C@@H]1C[C@@H](CC(=O)N3CCCCC3)O[C@@H](CO)[C@@H]1O2	nt	7	nt	nt	nt	nt
CC(=O)OC[C@H]1O[C@@H](n2ncc(=O)[nH]c2=O)[C@H](OC(C)=O)[C@@H]1OC(C)=O	-7	48*	nt	16	-3	nt
Oc1[nH]c2ccc(Br)cc2c1N=NC(=S)N1CCOCC1	23	nt	-99	92*	-7	-12
CCC(=O)Nc1ccc2c(c1)C(=O)N(C)C[C@@H](OC)[C@H](C)CN(C(=O)c1ccccn1)[C@H](C)CO2	nt	-2	nt	nt	nt	nt
C[C@@H]1CN([C@H](C)CO)C(=O)c2cc(NS(C)(=O)=O)ccc2O[C@@H]1CN(C)Cc1ccc(-c2ccccc2)cc1	nt	8	nt	nt	nt	nt
O=C(CSc1nc2cc(Cl)ccc2o1)c1cccs1	-4	10	27	1	0	nt
O=C1Nc2ccccc2Nc2ncccc21	-6	-9	-5	28	-2	nt
N#Cc1ccccc1OCC(=O)Nc1ccc2c(c1)OCCO2	-6	66*	79	nt	-4	-1
O=C(c1ccc2snnc2c1)N1CCSCC1	-3	-4	10	99*	-11	nt
CCCNC(=O)[C@@H]1[C@@H](CO)[C@@H]2Cn3c(ccc(C4=CCCCC4)c3=O)[C@H]1N2C(=O)CC	nt	8	nt	nt	nt	nt
Cn1nc(-c2ccccc2)cc1NC(=O)CCCC(=O)O	-3	nt	4	12	0	1
Clc1ccc(-c2cnc3cccnn23)cc1	nt	50*	nt	nt	nt	0
N#CCNC(=O)c1cccn1-c1ncc(C(F)(F)F)cc1Cl	-8	-1	-3	20	-4	38*
CCOC(=O)c1sc(Nc2ccc(C)cc2C)nc1C	-8	7	17	8	-4	-2
Cc1ccsc1/C=N/NC(=O)c1ccc2ccccc2c1	-4	nt	44	16	1	20
Cc1c(C)c2ccc(OC(C)C(=O)NC3CC(C)(C)NC(C)(C)C3)cc2oc1=O (stereo unspecified)	-8	-1	-3	70*	-2	1
O=C(CN1CCOCC1)NCC[C@@H]1CC[C@H](NS(=O)(=O)c2ccc(F)cc2)[C@H](CO)O1	nt	3	nt	nt	nt	nt
O=C(COc1ccc(Cl)cc1)Nc1ccc(Cl)cn1	1	34	67	16	2	nt
C[C@H](NC(=O)[C@H]1[C@H](CO)[C@H]2Cn3c(ccc(-c4ccccc4)c3=O)[C@@H]1N2C)c1ccccc1	nt	-2	nt	nt	nt	nt
O=C1OCCC1Sc1nnc(-c2ccccc2)o1 (stereo unspecified)	-3	-7	-6	19	0	nt
O=S(=O)(Nc1cc(Sc2cccc3cccnc23)c(O)c2ccccc12)c1ccccc1	nt	nt	nt	60*	nt	0
